The text below walks through data of the OligoGym collection.
Further: reference of the scale not given here.

In one assay the target is LEKR1. The experiment in a line: pooled miR-30 sensor sort-seq; sequence = guide strand. The conditions noted are these: shRNA.
The sequence TTTCACAGTCAGCTCTTCCTGT displayed a sensor-assay potency score (higher = more potent) of 0.514.
The same measure, in the same setting: the result for TTAGATTCTTCAGTGTACCGAG reads 0.595.
For TTCTGCTTCAATCTTCTCCTTC, the sensor-assay potency score (higher = more potent) is 0.505.

In another assay the target is LENG8. The description is as above. Conditions: shRNA.
As to TACACCTCCACCGTGAACTCGG, the sensor-assay potency score (higher = more potent) is -0.419.
In turn, TGTTGAACTTGAGACCTCCAGT came in with a sensor-assay potency score (higher = more potent) of -0.589.
With TTCTCGTGTGAGGTATGCCAGC, the sensor-assay potency score (higher = more potent) was -1.1.
TTGAGCAGCTTTTCCGTGCGGT showed a sensor-assay potency score (higher = more potent) of 0.289.
Regarding TTCTTCAGCTCTCGCTCCGGGT, the sensor-assay potency score (higher = more potent) is -0.923.
TTGTACTGCTGGTACCACTGGT displayed a sensor-assay potency score (higher = more potent) of 0.0135.
Sequence TGTACTGAGAAGACCAATCTGT displayed a sensor-assay potency score (higher = more potent) of 0.223.
Sequence TAGTCCTGCTTCTCTTTCCAGT showed a sensor-assay potency score (higher = more potent) of -0.999.
TAAATTTACAACCCAAGTCCAC showed a sensor-assay potency score (higher = more potent) of -0.679.
The same measure, in the same setting: then TTGTCCTTCATGAAGACGTTGC, with -0.437.
Sequence TTCATGGTCACCCTTCTCCAAG displayed a sensor-assay potency score (higher = more potent) of -1.23.
For TCCACCGTGAACTCGGTGCGGA, the sensor-assay potency score (higher = more potent) is -1.28.

Another assay has as its target LEPRE1. The assay is described as above. Conditions: shRNA.
With TACACAGACACTTAAGTACTGT, the sensor-assay potency score (higher = more potent) was -0.0661.
TCCAGCTCCATCTCTTCGCTGA: the sensor-assay potency score (higher = more potent) was -0.664.
Consider TTTCTCTTGCAATCTCTTGGGA, for which the sensor-assay potency score (higher = more potent) is -0.177.
Take TTGGTAATAGTCTAGGTTCTGC: the sensor-assay potency score (higher = more potent) was -0.468.
On the same count and under the same terms, then TAGAGTCGCACTCCCAGTCGAA, with -0.94; and TACTGTATCGCTGTCATGCAGC, with -0.397.
As to TGCAGCAACAGCTTTCTCCAAC, the sensor-assay potency score (higher = more potent) was -1.07.
As for TTGAGTCTCAAGATCCTTGAAG, the sensor-assay potency score (higher = more potent) is -0.379.
On the same count and under the same terms, then TTCTCCAACTTGTTGATCTTGA, with 0.193; and TTGTTGATCTTGAAGTAGGCGA, with -0.0372.
TGTATCGCTGTCATGCAGCGGC registered a sensor-assay potency score (higher = more potent) of -0.603.
On the same count and under the same terms, then TTCTCTTGCAATCTCTTGGGAA, with -0.439.

In the next assay the target is LGALS1. The description is as above. Conditions: shRNA.
For TTTGATCTTGAAGTCACCGTCA, the sensor-assay potency score (higher = more potent) stood at 0.476.
With ATTTGATCTTGAAGTCACCGTC, the sensor-assay potency score (higher = more potent) was 0.155.
In turn, TGATCTTGAAGTCACCGTCAGC had a sensor-assay potency score (higher = more potent) of -1.02.
For the sequence TTCGTATCCATCTGGCAGCTTG, the sensor-assay potency score (higher = more potent) is -0.744.
Take TTGATCTTGAAGTCACCGTCAG: the sensor-assay potency score (higher = more potent) stood at 0.0268.
On to TTGAGATTCAGGTTGCTGGCGA, for which the sensor-assay potency score (higher = more potent) was found to be 0.199.
Same read-out and setting: then TTGACGGTCAGGTTGGCCTGGT, with -0.281; and TTGCTGTTGCACACGATGGTGT, with -0.61; and TTCAGCACGAAGCTCTTAGCGT, with -0.712.
The same measure, in the same setting: then TTGCACACGATGGTGTTGGCGT, with -0.422.

The next assay has as its target LGALS7B. The description is as above. Conditions: shRNA.
Sequence TGCTGTTGAAGACCACCTCCGA registered a sensor-assay potency score (higher = more potent) of -0.584.
Still for that read-out and setting: then TGAAGCCGTCGTCTGACGCGAT, with -0.633.
For the sequence TTGCTGTTGAAGACCACCTCCG, the sensor-assay potency score (higher = more potent) is -0.31.
